The whole screen tested about 320,000 compounds, of which about 1,100 (0.34%) were called active. What follows is part of a selection rich in actives, with near analogues and random picks from the rest. Unmarked numbers belong to inactive results.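 How the source made its calls: active means GFP response vs DMSO above a set limit, about the screen mean plus 3 SD (cut at about 150% in these data); inconclusive means under 70 cell events counted for the yeast strain; inactive means the rest.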
Assay: modulators of LAP4-GFP expression in yeast, primary screen, S. cerevisiae, multiplex flow cytometry, MLPCN library (AID 2023)
Conditions: 3 h, at 10 µM, hits give high values, median GFP as percent of DMSO wells
In the case of COc1ccc(C)cc1NC(=O)CN(C)S(=O)(=O)c1ccc2c(c1)n(C)c(=O)c(=O)n2C, the GFP response vs DMSO is reported as 94.1%.
With O=C(Cc1ccccc1)NC(=S)Nc1ccc(N2CCCCC2)cc1 the GFP response vs DMSO was 111%.
With CCN(CC)c1ccc2cc(C(=O)O)c(=O)oc2c1 the GFP response vs DMSO was 157% (active).
Work on CCOC(=O)CCC(=O)OCC(=O)NC(C)C1CC2CCC1C2 (configuration not stated) yielded a GFP response vs DMSO of 100%.
For CCOC(=O)c1cc2cc3ccccc3cc2oc1=O, the GFP response vs DMSO was 88.3%.
For O=C(OC1CCOC1=O)c1cccc(S(=O)(=O)Nc2ccc(F)cc2)c1 (configuration not stated), the GFP response vs DMSO was 95.1%.
For O=C(O)CN1c2cccc3cccc(c23)S1(=O)=O, the GFP response vs DMSO was 92.9%.
With CC(=O)Nc1ccc(N2C(=O)CC(Sc3nccc(C)n3)C2=O)cc1 (configuration not stated) the GFP response vs DMSO was 89.5%.
For Cc1cc2ccccc2n1CCC(=O)O, the GFP response vs DMSO was 154% (active).
With Cc1cccnc1NC(=O)c1cccc(S(=O)(=O)N2CCN(c3ccc(F)cc3)CC2)c1 the GFP response vs DMSO was 87.3%.
Work on Cc1ccccc1OCCC(=O)OCC(=O)NCCc1ccc(S(N)(=O)=O)cc1 yielded a GFP response vs DMSO of 91.6%.
Compound COc1ccc(N2CCN(S(=O)(=O)c3cc(Br)cnc3N)CC2)cc1 has a GFP response vs DMSO of 100%.
With O=c1[nH]c(CN2CCOCC2)nc2cc(Cl)ccc12 the GFP response vs DMSO was 92.7%.
O=C(Nc1ccc2ccccc2c1)/C(=C/c1cccc(Br)c1)NC(=O)c1ccco1 gave a GFP response vs DMSO of 91%.
For O=C(/C=C/c1ccc(Cl)c([N+](=O)[O-])c1)c1cccnc1, the GFP response vs DMSO was 236% (active).
In the case of CC(=O)NCCC(=O)Nc1cc(S(=O)(=O)N2CCCCC2)ccc1Oc1cccc(C)c1, the GFP response vs DMSO is reported as 87.1%.
CCS(=O)(=O)c1cc([N+](=O)[O-])c(Sc2ccccc2N)s1 gave a GFP response vs DMSO of 100%.
COc1ccc(N(CC(=O)NCC2CCCO2)C(=O)CCC(=O)Nc2nccs2)c(OC)c1 (configuration not stated) gave a GFP response vs DMSO of 91.8%.
For O=C(Nc1nccs1)c1cc(S(=O)(=O)N2CCOCC2)c(Cl)cc1Cl, the GFP response vs DMSO was 89.4%.
In the case of Nn1c(Cc2cccc3ccccc23)nnc1SCC(=O)N1CC(=O)Nc2ccccc21, the GFP response vs DMSO is reported as 99.1%.
In the case of Clc1cccc(CN2COc3c(cc(Cl)c4cccnc34)C2)c1, the GFP response vs DMSO is reported as 182% (active).
With NC(N)=N/N=C/c1ccc(OCc2ccc(Cl)cc2Cl)cc1 the GFP response vs DMSO was 160% (active).
Compound CC(C)Oc1ccc(S(=O)(=O)N2CCOCC2)cc1NC(=O)C1CSC2(C)CCC(=O)N12 (configuration not stated) has a GFP response vs DMSO of 106%.
Compound COc1cc(OC)cc(C(=O)NCC(=O)OCc2csc(-c3ccccc3)n2)c1 has a GFP response vs DMSO of 101%.
Cc1cc(C)nc(SCC(=O)c2ccc(Cl)cc2)n1 gave a GFP response vs DMSO of 91.3%.
CC(=O)c1c(C)n([O-])c2ccccc2[n+]1=O gave a GFP response vs DMSO of 99.9%.
With COc1ccccc1C(=O)Nc1ccc(OCc2nnc3c4ccccc4c(C)nn23)cc1 the GFP response vs DMSO was 102%.
In the case of COc1ccc(-c2nn(-c3ccccc3)cc2/C=N/Nc2ccccn2)cc1OC, the GFP response vs DMSO is reported as 96.4%.
With Cc1cc(O)c(C(=O)/C=C/c2c(F)c(F)c(F)c(F)c2F)c(=O)o1 the GFP response vs DMSO was 152% (active).
For Cc1ccc(C(=O)Nc2ccn(C)n2)cc1, the GFP response vs DMSO was 101%.
In the case of CCc1ccc(N(CC(=O)NCc2cccnc2)S(=O)(=O)c2ccccc2)cc1, the GFP response vs DMSO is reported as 96.7%.
For Clc1ccccc1CSc1nnc(-c2ccco2)c(-c2ccco2)n1, the GFP response vs DMSO was 186% (active).
For COc1cccc(/C=N/Nc2ncc(C(F)(F)F)cc2Cl)c1O, the GFP response vs DMSO was 184% (active).
With CN(c1cccc(NC(=O)Nc2ccc(Cl)cc2)c1)S(C)(=O)=O the GFP response vs DMSO was 107%.
For COc1cc(OC)cc(/C(N)=N/O)c1, the GFP response vs DMSO was 114%.
CCc1ccccc1NC(=O)c1cc(-c2ccc3c(c2)OCO3)on1 showed a GFP response vs DMSO of 93.6%.
With Cc1onc(-c2c(F)cccc2Cl)c1C(=O)OCC(=O)N1C(C)CCCC1C (configuration not stated) the GFP response vs DMSO was 107%.
Oc1ccc(Br)cc1C=Nc1ccc2[nH]ncc2c1 showed a GFP response vs DMSO of 93.5%.
In the case of CCCCNc1c(-c2cccc(Sc3ccc(OC)cc3)c2)nc2ccccn12, the GFP response vs DMSO is reported as 151% (active).
In the case of CC(C)CC1(C)NC(=O)N(CC(=O)Nc2ccc3c(c2)OCCO3)C1=O (configuration not stated), the GFP response vs DMSO is reported as 95.9%.
With Cc1cc(C)c(OCC(=O)N(Cc2cccs2)C2CCS(=O)(=O)C2)c(C)c1 (configuration not stated) the GFP response vs DMSO was 98.7%.
Cc1ccc(NC(=O)Cn2c(=O)n(CCC(=O)NC3CCN(Cc4ccccc4)CC3)c(=O)c3ccccc32)cc1 showed a GFP response vs DMSO of 94.3%.
Work on O=C1CCC/C=C\C[C@@H](CC(=O)N(CCO)Cc2ccccc2)C(=O)NCCO1 yielded a GFP response vs DMSO of 85.9%.
Work on Cc1ccc(N=Cc2c(O)cc(C)oc2=O)c(C)c1 yielded a GFP response vs DMSO of 100%.
In the case of CCc1c(C)c2ccc(OC3CCCCC3=O)cc2oc1=O (configuration not stated), the GFP response vs DMSO is reported as 99.3%.
For O=C(CSc1ncn[nH]1)Nc1ccc(Br)cc1Br, the GFP response vs DMSO was 93.9%.
Cc1ccc(CSCC(N)C(=O)O)cc1 (configuration not stated) gave a GFP response vs DMSO of 97%.
With CCc1noc(C)c1C(=O)Nc1nc2ccc(OC)cc2s1 the GFP response vs DMSO was 152% (active).
COc1cc(/C=C/C(=O)O)cc(S(=O)(=O)Nc2ccccc2C(=O)NCCc2ccccc2)c1OC gave a GFP response vs DMSO of 96%.
Work on O=C(Nc1cc(-c2ccccc2)nn1-c1ccccc1F)c1ccc([N+](=O)[O-])cc1 yielded a GFP response vs DMSO of 134%.
In the case of CCOc1ccc(NC(=S)NC(=O)/C=C/c2ccc(OC)cc2)c([N+](=O)[O-])c1, the GFP response vs DMSO is reported as 95.5%.
With Cc1cc(=O)n2nc(N3CCCC(C(=O)NCCC4=CCCCC4)C3)sc2n1 (configuration not stated) the GFP response vs DMSO was 196% (active).
For O=S(=O)(c1ccc2ccccc2c1)N1CCN(S(=O)(=O)N2CCOCC2)CC1, the GFP response vs DMSO was 87%.
In the case of COc1ccc(/C=C(\C#N)c2c[nH]c3ccccc23)cc1, the GFP response vs DMSO is reported as 97.2%.
COc1ccc(S(=O)(=O)N2CCN(CC(=O)N3CCOCC3)CC2)cc1OC gave a GFP response vs DMSO of 95%.
Compound Cc1ccc(S(=O)(=O)N2CCC(C)CC2)cc1C(=O)NCc1ccccn1 has a GFP response vs DMSO of 99.2%.
With Cc1cccc[n+]1CC(=O)c1ccccc1 the GFP response vs DMSO was 91.6%.
